Data as given in the supplement of paper PMC8728848.
The sample as a whole holds a higher share of the strongest signals than the screen did.

Legend:
Experiment in all cases: glycan array binding signal (z-score within array); higher = stronger binding
Settings in all cases: glycan notation: IUPAC condensed, linker removed
[1] = molecular target: 4d8dNeu5Ac(a2-3)Gal(b1-4)Glc
How it was run: (§1)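 The Consortium for Functional Glycomics database supplied 3228 glycan arrays, of which those lacking an available protein sequence were dropped. The binding signal, a within-array Z-score, was averaged across arrays of the same protein sequence and across linkers. Negative scores can be read as non-binding.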

[2] = molecular target: 4dNeu5Ac(a2-3)Gal(b1-4)Glc
How it was run: as §1

[3] = molecular target: Fuc(a1-2)Gal(b1-3)GlcNAc(b1-2)Man(a1-3)[Fuc(a1-2)Gal(b1-3)GlcNAc(b1-2)Man(a1-6)]Man(b1-4)GlcNAc(b1-4)GlcNAc
How it was run: as §1

[4] = molecular target: Fuc(a1-2)Gal(b1-3)[Fuc(a1-4)]GlcNAc(b1-2)Man(a1-3)[Fuc(a1-2)Gal(b1-3)[Fuc(a1-4)]GlcNAc(b1-2)Man(a1-3)]Man(b1-4)GlcNAc(b1-4)GlcNAc
How it was run: as §1

[5] = molecular target: Fuc(a1-2)[Gal(a1-3)]Gal(b1-3)GlcNAc
How it was run: as §1

[6] = molecular target: Fuc(a1-2)[Gal(a1-3)]Gal(b1-4)GlcNAc(b1-3)[Fuc(a1-2)[Gal(a1-3)]Gal(b1-4)GlcNAc(b1-6)]GalNAc
How it was run: as §1

[7] = molecular target: Fuc(a1-2)[GalNAc(a1-3)]Gal(b1-4)GlcNAc(b1-2)Man(a1-3)[Fuc(a1-2)[GalNAc(a1-3)]Gal(b1-4)GlcNAc(b1-2)Man(a1-6)]Man(b1-4)GlcNAc(b1-4)[Fuc(a1-6)]GlcNAc
How it was run: as §1

[8] = molecular target: Fuc(a1-2)[GalNAc(a1-3)]Gal(b1-4)GlcNAc(b1-3)Gal(b1-4)GlcNAc
How it was run: as §1

[9] = molecular target: Fuc(a1-2)[GalNAc(a1-3)]Gal(b1-4)[Fuc(a1-3)]GlcNAc(b1-3)GalNAc
How it was run: as §1

[10] = molecular target: Fuc(a1-3)[Gal(b1-4)]GlcNAc(b1-3)[Fuc(a1-2)]Gal(b1-4)Glc
How it was run: as §1

Fuc(a1-4)GlcNAc = molecular target: Fuc(a1-4)GlcNAc
How it was run: as §1

[11] = molecular target: Gal(b1-3)Gal(b1-4)GlcNAc(b1-2)Man(a1-3)[Gal(b1-3)Gal(b1-4)GlcNAc(b1-2)Man(a1-6)]Man(b1-4)GlcNAc(b1-4)GlcNAc
How it was run: as §1

[12] = molecular target: Gal(b1-3)GlcNAc(a1-6)Gal(b1-4)GlcNAc
How it was run: as §1

[13] = molecular target: Gal(b1-3)GlcNAc(b1-3)Gal(b1-4)Glc
How it was run: as §1

[14] = molecular target: Gal(b1-3)GlcNAc(b1-3)Gal(b1-4)[Fuc(a1-3)]GlcNAc(b1-6)[Gal(b1-3)GlcNAc(b1-3)]Gal(b1-4)Glc
How it was run: as §1

[15] = molecular target: Gal(b1-3)[Fuc(a1-4)]GlcNAc(b1-2)Man(a1-3)[Gal(b1-3)[Fuc(a1-4)]GlcNAc(b1-2)Man(a1-6)]Man(b1-4)GlcNAc(b1-4)GlcNAc
How it was run: as §1

[16] = molecular target: Gal(b1-3)[Fuc(a1-4)]GlcNAc(b1-3)Gal(b1-4)[Fuc(a1-3)]GlcNAc
How it was run: as §1

[17] = molecular target: Gal(b1-3)[Fuc(a1-4)]GlcNAc(b1-3)Gal(b1-4)[Fuc(a1-3)]GlcNAc(b1-6)[Gal(b1-3)[Fuc(a1-4)]GlcNAc(b1-3)]Gal(b1-4)Glc
How it was run: as §1

[18] = molecular target: Gal(b1-3)[Neu5Ac(a2-6)]GalNAc
How it was run: as §1

Gal(b1-4)Glc = molecular target: Gal(b1-4)Glc
How it was run: as §1

[19] = molecular target: Gal(b1-4)GlcNAc(b1-2)Man(a1-6)[GlcNAc(b1-2)Man(a1-3)]Man(b1-4)GlcNAc(b1-4)[Fuc(a1-6)]GlcNAc
How it was run: as §1

[20] = molecular target: Gal(b1-4)GlcNAc(b1-2)Man(a1-6)[Man(a1-3)]Man(b1-4)GlcNAc(b1-4)[Fuc(a1-6)]GlcNAc
How it was run: as §1

[21] = molecular target: Gal(b1-4)GlcNAc(b1-3)Gal(b1-4)GlcNAc(b1-2)Man(a1-3)[Gal(b1-4)GlcNAc(b1-3)Gal(b1-4)GlcNAc(b1-2)Man(a1-6)]Man(b1-4)GlcNAc(b1-4)[Fuc(a1-6)]GlcNAc
How it was run: as §1

[22] = molecular target: Gal(b1-4)GlcNAc(b1-3)Gal(b1-4)GlcNAc(b1-3)Gal(b1-4)GlcNAc
How it was run: as §1

[23] = molecular target: Gal(b1-4)GlcNAc(b1-3)Gal(b1-4)GlcNAc(b1-3)Gal(b1-4)GlcNAc(b1-3)Gal(b1-4)GlcNAc(b1-2)Man(a1-3)[Gal(b1-4)GlcNAc(b1-3)Gal(b1-4)GlcNAc(b1-3)Gal(b1-4)GlcNAc(b1-3)Gal(b1-4)GlcNAc(b1-2)Man(a1-6)]Man(b1-4)GlcNAc(b1-4)[Fuc(a1-6)]GlcNAc
How it was run: as §1

[24] = molecular target: Gal(b1-4)GlcNAc(b1-3)Gal(b1-4)GlcNAc(b1-3)Gal(b1-4)GlcNAc(b1-3)Gal(b1-4)GlcNAc(b1-3)Gal(b1-4)GlcNAc(b1-2)[Gal(b1-4)GlcNAc(b1-3)Gal(b1-4)GlcNAc(b1-3)Gal(b1-4)GlcNAc(b1-3)Gal(b1-4)GlcNAc(b1-3)Gal(b1-4)GlcNAc(b1-6)]Man(a1-6)[Gal(b1-4)GlcNAc(b1-3)Gal(b1-4)GlcNAc(b1-3)Gal(b1-4)GlcNAc(b1-3)Gal(b1-4)GlcNAc(b1-3)Gal(b1-4)GlcNAc(b1-2)Man(a1-3)]Man(b1-4)GlcNAc(b1-4)[Fuc(a1-6)]GlcNAc
How it was run: as §1

[25] = molecular target: Gal(b1-4)GlcNAc(b1-3)[Fuc(a1-3)GlcNAc(b1-6)]Gal(b1-4)Glc
How it was run: as §1

[26] = molecular target: Gal(b1-4)GlcNAc(b1-3)[Fuc(a1-3)[Gal(b1-4)]GlcNAc(b1-6)]Gal(b1-4)Glc
How it was run: as §1

[27] = molecular target: Gal(b1-4)GlcNAc(b1-6)[Gal(b1-3)]GalNAc
How it was run: as §1

[28] = molecular target: Gal3S(b1-3)[Fuc(a1-4)]GlcNAc
How it was run: as §1

[29] = molecular target: GalNAc(a1-3)GalNAc(a1-3)Gal(a1-4)Gal(b1-4)GlcNAc
How it was run: as §1

GalNAc(b1-4)Gal(b1-4)Glc = molecular target: GalNAc(b1-4)Gal(b1-4)Glc
How it was run: as §1

GalNAc(b1-4)GlcNAc = molecular target: GalNAc(b1-4)GlcNAc
How it was run: as §1

[30] = molecular target: GalNAc(b1-4)GlcNAc(b1-3)GalNAc(b1-4)GlcNAc
How it was run: as §1

GalNAc3S(b1-4)GlcNAc = molecular target: GalNAc3S(b1-4)GlcNAc
How it was run: as §1

[31] = molecular target: Glc(a1-3)Glc(a1-3)Man(a1-2)Man(a1-2)Man(a1-3)[Man(a1-3)[Man(a1-6)]Man(a1-6)]Man(b1-4)GlcNAc
How it was run: as §1

[32] = molecular target: Glc(a1-4)Glc(a1-4)Glc(a1-4)Glc(a1-4)Glc(a1-4)Glc
How it was run: as §1

Glc(a1-6)Glc = molecular target: Glc(a1-6)Glc
How it was run: as §1

B1: CLEC5A (Homo sapiens), Q9NY25 (protein)
chain: MNWHMIISGLIVVVLKVVGMTLFLLYFPQIFNKSNDGFTTTRSYGTVSQIFGSSSPSPNGFITTRSYGTVCPKDWEFYQARCFFLSTSESSWNESRDFCKGKGSTLAIVNTPEKLKFLQDITDAEKYFIGLIYHREEKRWRWINNSVFNGNVTNQNQNFNCATIGLTKTFDAASCDISYRRICEKNAK
Question: What does the source list for B1?
Answer: glycan array binding signal (z-score) [1]: -0.32; glycan array binding signal (z-score) [2]: -0.32; glycan array binding signal (z-score) [3]: 0.119; glycan array binding signal (z-score) [4]: 0.282; glycan array binding signal (z-score) [5]: -0.016; glycan array binding signal (z-score) [6]: 2; glycan array binding signal (z-score) [7]: 0.189; glycan array binding signal (z-score) [8]: 0.56; glycan array binding signal (z-score) [9]: 2.38; glycan array binding signal (z-score) [10]: -0.32; glycan array binding signal (z-score) (Fuc(a1-4)GlcNAc): 11.1; glycan array binding signal (z-score) [11]: 2.62; glycan array binding signal (z-score) [12]: -0.327; glycan array binding signal (z-score) [13]: -0.282; glycan array binding signal (z-score) [14]: -0.154; glycan array binding signal (z-score) [15]: 1.69; glycan array binding signal (z-score) [16]: -0.037; glycan array binding signal (z-score) [17]: -0.32; glycan array binding signal (z-score) [18]: -0.023; glycan array binding signal (z-score) (Gal(b1-4)Glc): -0.243; glycan array binding signal (z-score) [19]: -0.031; glycan array binding signal (z-score) [20]: 4.98; glycan array binding signal (z-score) [21]: 0.05; glycan array binding signal (z-score) [22]: 0.076; glycan array binding signal (z-score) [23]: 1.88; glycan array binding signal (z-score) [24]: 0.25; glycan array binding signal (z-score) [25]: -0.199; glycan array binding signal (z-score) [26]: -0.031; glycan array binding signal (z-score) [27]: -0.196; glycan array binding signal (z-score) [28]: 0.015; glycan array binding signal (z-score) [29]: -0.892; glycan array binding signal (z-score) (GalNAc(b1-4)Gal(b1-4)Glc): -0.144; glycan array binding signal (z-score) (GalNAc(b1-4)GlcNAc): -0.135; glycan array binding signal (z-score) [30]: -0.136; glycan array binding signal (z-score) (GalNAc3S(b1-4)GlcNAc): -0.162; glycan array binding signal (z-score) [31]: -0.32; glycan array binding signal (z-score) [32]: 1.32; glycan array binding signal (z-score) (Glc(a1-6)Glc): 1.7
